# SW480 rerep – A quantitative high throughput screen for small molecules that induce DNA re-replication in SW480 colon adenocarcinoma cells; SW480 DNA re-replication, Hoechst DNA content imaging, 48 h; Potency, µM (doses to about 46.1 µM), for inactives: at the highest dose re-replication activation, usual class: activators; 340,000 tested, 1.8% active; note: potency is the fitted concentration of half-maximal effect; % of control where 0% means no effect; nearly all actives have a fitted effect of over 55% in size
#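 Per well, 250 cells were exposed to pinned compound for 48 hr. Nuclear DNA was visualised with Hoechst (40 min, 37 C) and total object intensity recorded by fluorescence scanning.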
# IL1B secr inh – qHTS for Inhibitors of Inflammasome Signaling: IL-1-beta AlphaLISA Primary Screen | THP-1 LPS/ATP IL-1B secretion, AlphaLISA, 16 h; hits give low values | AID 743279, 2014 | 360,000 tested, 4.7% active | activity change, % at 57.5 µM; in the data active = activity change below about -50%; inconclusive = mostly about -30% to -49%; note: % is set by controls: 0 for no effect and ±100 for the full control effect
#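 Secreted IL-1B measured by AlphaLISA bead assay after 16 h compound exposure of THP-1 cells; compounds (final up to 57.5 uM) added 1 h before LPS (250 ng/mL) and ATP (1.25 mM) stimulation; lower signal means less secretion.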
# Giardia killer – Small Molecules that selectively kill Giardia lamblia: qHTS. activity change, % at 7.66 µM, hits read low. AID 540267, 2011. 340,000 tested, 0.15% active. Giardia lamblia trophozoite viability; in the data active = activity change below about -80%; inconclusive = between about -30% and that limit;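 note: parasites exposed to compound for two days anaerobically before the ATP read; % is set by controls: 0 for no effect and ±100 for the full control effect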
#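 Trophozoites 100 cells/well + cpd; 48 hrs, 37 deg C, anaerobic. ATPLite 1-Step added, 15-30 min RT, luminescence read (ATP-based viability).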
# MCF10A rerep – A quantitative high throughput screen for small molecules that induce DNA re-replication in MCF 10a normal breast cells | MCF 10A DNA re-replication, Hoechst nuclear intensity, 48 h | Potency, µM (series often up to 46.1 µM), without a hit: at the top dose activity, positive = re-replication, most hits filed as activators | 350,000 tested, 2.9% active | AID 624296, 2012; note: potency is the fitted concentration of half-maximal effect; % of control where 0% means no effect; nearly all actives have a fitted effect of over 50% in size
# Vif-APOBEC3F blk – qHTS for Inhibitors of Vif-A3F Interactions: qHTS; Potency, µM (titrated, usually from 46.1 µM), for the others: top-dose activity, negative = active; 390,000 tested, 0.2% active; HeLa A3F-eYFP + Vif (tagged APOBEC3F with the HIV-1 protein that degrades it), YFP fluorescence increase; note: potency is the fitted concentration of half-maximal effect; % of control where 0% means no effect; nearly all actives have a fitted effect of over 65% in size
#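 HeLa cells stably expressing A3F-eYFP plus Vif, plated and incubated overnight at 37 deg C, then exposed to compounds overnight at 37 deg C. Blocked degradation read as raised yellow fluorescence (Ex 488/Em 500-530).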
# Vif-APOBEC3G blk – qHTS for Inhibitors of Vif-A3G Interactions: qHTS; DNA dC->dU-editing enzyme APOBEC-3G (Homo sapiens), Q9HC16; HeLa A3G-eYFP + Vif (tagged APOBEC3G with the HIV-1 protein that degrades it), YFP fluorescence, overnight; Potency, µM (doses to about 46.1 µM), for inactives: at the top dose activity, negative = active, hits mostly inhibitors; 410,000 tested, 0.076% active; AID 602310, 2012; note: potency is the fitted concentration of half-maximal effect; % is set by controls: 0 for no effect and ±100 for the full control effect; nearly all actives have a fitted effect of over 60% in size
# Target sequence (Q9HC16 whole entry, looked up): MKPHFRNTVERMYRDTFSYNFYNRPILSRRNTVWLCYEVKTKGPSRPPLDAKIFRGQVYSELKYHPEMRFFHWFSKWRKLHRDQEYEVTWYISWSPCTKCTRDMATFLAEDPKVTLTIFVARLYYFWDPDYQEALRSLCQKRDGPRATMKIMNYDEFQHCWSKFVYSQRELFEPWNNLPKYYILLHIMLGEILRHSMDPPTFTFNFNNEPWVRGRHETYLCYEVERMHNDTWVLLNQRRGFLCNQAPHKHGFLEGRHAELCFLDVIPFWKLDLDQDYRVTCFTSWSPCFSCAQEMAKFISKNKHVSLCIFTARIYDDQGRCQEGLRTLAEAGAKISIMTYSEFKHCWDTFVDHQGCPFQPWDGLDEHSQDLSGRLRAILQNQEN
#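 Read-out is eYFP fluorescence (Ex 488/Em 500-530) from Vif-expressing HeLa A3G-eYFP cells; more signal means A3G escaped Vif-mediated degradation. Cells plated overnight, compound pinned in, incubated overnight at 37 deg C.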
# Starred values were filed as active, the others as inactive; ? = inconclusive; . = no result given; [ ] = another dose, or the depositor's remark. Rows were chosen to be rich in hits. Some 6.9% of all compounds tested hit in one or more screens of this group. Unless noted, calls come from the whole dose curve; as a rule, active = well fitted curve in the direction sought with a large enough effect; inconclusive = small, poorly fitted or top-dose-only effect, or another doubt; inactive = no such curve, though single readings can be large; an effect the other way counts as inactive or inconclusive.
SMILES,SW480 rerep,IL1B secr inh,Giardia killer,MCF10A rerep,Vif-APOBEC3F blk,Vif-APOBEC3G blk
O=C(CONS(=O)(=O)c1ccc(Cl)cc1)NCCNc1ncc(C(F)(F)F)cc1Cl,18%,-55*,-9,9%,1%,-4%
CC1(C)C(=O)N(c2ccccc2)C1c1ccccc1O (centres undefined),?,-4,-30,7.3µM*,?,?
Cc1ccc(N2CCN(C(=O)Nc3cccc([N+](=O)[O-])c3)CC2C)cc1 (centres undefined),1%,-71*,-3,-2%[9.22 µM],1%,0%
COC(=O)N1C(=O)[C@](c2ccccc2)(C2CCCCC2)N1C(=O)OC,2%,-75*,-19,?,5%,-30%
CCCC(=O)N(Cc1cc(=O)[nH]c2ccccc12)c1ccc(OC)cc1,-6%,1,-8,6%,-5%,-5%
OC(Cn1ccnc1)c1ccc(Cl)cc1Cl (centres undefined),0%[9.22 µM],-5,2,0%,-7%,1%
CCOc1ccc(C(=O)N2CCC(c3nnc(-c4ccccc4OC)o3)CC2)cc1,.,.,.,.,-8%,1%
CCOCCOC(=O)c1[nH]c2c(c1C)C(=O)CC(c1cccs1)C2 (centres undefined),1.2µM*,45,-9,?,0%,?
COc1ccc(-c2[nH]c(-c3ccc(O)cc3)nc2-c2ccccc2)cc1,.,.,.,.,3%,-3%
O=C(Nc1ccccc1Cl)[C@H](CSCc1ccccc1)N1Cc2ccccc2C1=O,.,.,.,.,0%,-1%
O=C(CSc1nnc(-c2c[nH]c3ccccc23)o1)N1CCCCC1,?,-11,13,-7%,-4%,-13%
COc1ccc(NC(=O)c2nn(C)c3c2CS(=O)(=O)c2ccccc2-3)cc1Cl,.,.,.,.,2%,0%
Cc1nn2c(N3CCCC3)c3c(nc2c1-c1ccccc1)CCC3,18µM*,16,-2,7%,?,-2%
COc1ccc(-c2cc(NC=O)c3ncc(-c4cccc(C(F)(F)F)c4)n3c2)cc1OC,.,-63*,.,.,.,?
CC(=O)Nc1cccc(C(=O)/C=C/c2ccc(Br)cc2)c1,21µM*,-107*,19,5.8µM*,-1%,-29%
COCCCNC(=S)N/N=C/c1ccc(OC)c(Br)c1,3.3µM*,-28,20,29%,?,2%
OCCCn1c(C2CCCN2c2nc(-c3ccc(F)cc3)cs2)nc2cc(Cl)c(N3CCCCC3)cc21 (centres undefined),-5%,15,-7,4%,25µM*,1%
O=C(CSc1cn(CCNC(=O)c2c(F)cccc2F)c2ccccc12)Nc1ccc2c(c1)OCCO2,.,.,.,.,-18%,-4%
COc1ccc(/C=C2\SC(=O)N(CC(=O)NC3C=CS(=O)(=O)C3)C2=O)cc1 (centres undefined),15%,-3,-16,-2%,6%,0%
COc1cccc(CNCc2c(C(=O)O)c(C)n(Cc3ccc(F)cc3Cl)c2C)c1OC,.,.,.,.,4%,1%
N#CC1=C(N)C(C#N)(C#N)C2(C(=O)Nc3ccccc32)C2CCCC=C12 (centres undefined),0%,-53*,4,-3%,-6%,-8%
CCOC(=O)c1cnc2ccc(OCC)cc2c1NCCCN1CCOCC1,-8%,-53*,?,14%,1%,3%
COc1cccc(C(=O)c2cn(CC(=O)NCc3ccccc3Cl)c3nc(C)ccc3c2=O)c1,.,.,.,.,4%,1%
O=S(=O)(c1cc(Cl)c(Cl)cc1Cl)N1CCN2CCCC2C1 (centres undefined),0.37µM*,-1,15,-9%,-1%,8%
CC(C)c1ccc(Nc2nc(Cl)nc(NCc3ccco3)n2)cc1,5.8µM*,21,0,23µM*,-8%,2%
SMILES,SW480 rerep,IL1B secr inh,Giardia killer,MCF10A rerep,Vif-APOBEC3F blk,Vif-APOBEC3G blk
COc1cccc(/C=N/Nc2ccc([N+](=O)[O-])cn2)c1O,1.2µM*,-76*,-7,?,8%,0%
O=C(NCCCN1CCOCC1)c1ccc2c(=O)n(Cc3ccccc3)c(=S)[nH]c2c1,20%,-73*,5,6%,0%,-1%
COc1ccccc1-c1cc2nc(NCCc3ccncc3)ccn2n1,.,-23,.,.,.,-4%
CC1CCN(c2ccc3c(c2)S(=O)(=O)c2ccccc2C3=O)CC1,23µM*,-8,-6,18µM*,-30%,-14%
Cc1ccc(NC(=O)c2ccc(Cl)cc2[N+](=O)[O-])nc1,3.7µM*,37,-8,?,-7%,?
CC(=O)Nc1ccc(NC(=O)c2ccc(Cn3cc(Cl)cn3)cc2)cc1,-3%,-19,14,5%,2%,-2%
CCCC(=O)Nc1cc(-c2nnc3c4ccccc4c(C)nn23)ccc1C,.,.,.,.,0%,2%
Cc1c(NC(=O)c2ccc(-c3cccc([N+](=O)[O-])c3)o2)cccc1-c1nc2cc(Cl)ccc2o1,.,.,.,.,2%,2%
CCOc1ccc(CNC(=O)c2ccccc2NC(=O)c2nsc3ccccc23)cc1,.,.,.,.,7.9µM*,-11%
CCN1C(=O)C2(c3ccccc31)c1c(oc3ccccc3c1=O)C(=O)N2CCOC (centres undefined),.,.,.,.,13%,5%
CC1CCCN(C(=O)Cc2cn(Cc3cccc(Cl)c3)c3ccccc23)C1 (centres undefined),6%,-76*,-17,?,?,-11%
Cc1[nH]n(-c2ccccc2)c(=O)c1C(c1ccc(O)c([N+](=O)[O-])c1)c1c(C)[nH]n(-c2ccccc2)c1=O,-4%,-1,-14,20%,2%,0%
Nc1cccc(CCc2nc3cc4ccccc4cc3[nH]2)c1,3.7µM*,?,-7,7.3µM*,6%,?
FC(F)Oc1ccccc1/C=N/n1cnc2ccccc21,-9%,14,-3,-4%,6%,-1%
CCOc1ccc(CCN2C(=S)N([C@@H](Cc3ccccc3)CN3CCCC3CN3C(=S)NC[C@@H]3Cc3ccccc3)C[C@@H]2Cc2ccc(O)cc2)cc1 (some centres undefined),.,-4,.,.,.,.
CCCOc1ccc(-c2cccc(NS(=O)(=O)c3cc(OC)ccc3OC)c2)nn1,.,.,.,.,-8%,1%
CC1(C(=O)OCC(=O)Nc2ccc(C(N)=O)cc2)CC1(Cl)Cl (centres undefined),-2%,0,3,-5%,3%,5%
